Test [1] deals with TRPC4 beta (transient receptor potential cation channel C4), mouse. Briefly: TRPC4 cation channel opening, retest – cell-based, Fluo4 calcium, HEK293 TRPC4beta/mu-opioid, duplicates, 10 µM, confirmation (AID 2426;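 active = fluorescence ratio normalized to control raised more than 50% in primary screen plus both repeat runs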). Conditions: Fluo4 calcium fluorescence, at 10 µM; stronger effect = higher value.
Test [2] relates to transient receptor potential cation channel C4 beta (TRPC4), mouse. The test can be described thus: TRPC4 cation channel opening, second retest – cell-based, second round, Fluo4, HEK293 TRPC4beta/mu-opioid, 1 µM, confirmation (AID 2461;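 active = primary screen active and over 50% activation in each of two duplicate runs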). The conditions noted are these: Fluo4 calcium fluorescence, at 1 µM; stronger effect = higher value.
Test [3] deals with TRPC4 (transient receptor potential cation channel C4 beta), mouse. Briefly: potentiation of DAMGO EC20 TRPC4 response – cell-based, second round, Fluo-4, HEK293 TRPC4beta/mu-opioid, 1 µM, confirmation (AID 2554;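 active = primary screen hit whose fluorescence ratio, in both repeats, exceeds the weak agonist control mean by 3 SD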). Conditions: DAMGO EC20, Fluo-4 calcium flux, at 1 µM; stronger effect = higher value.
Test [4] relates to TRPC4 beta (transient receptor potential cation channel C4), mouse. The test can be described thus: potentiation of DAMGO EC20 TRPC4 response – cell-based, Fluo-4, HEK293 TRPC4beta/mu-opioid, confirmation (AID 2555;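 active = primary screen hit whose calcium fluorescence ratio, in both repeats, exceeds the weak agonist control mean by 3 SD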). The conditions noted are these: DAMGO EC20, Fluo-4 calcium flux, at 10 µM; stronger effect = higher value.
In test [5] the target is Short transient receptor potential channel 4 (Mus musculus) (UniProt Q9QUQ5). The test can be described thus: blockers of DAMGO-evoked TRPC4 calcium flux – cell-based, Fluo4, HEK293 TRPC4beta/mu-opioid, confirmation (AID 2636;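 active = calcium signal cut by more than 3 SD below the full-agonist control yet still positive, in both repeats and the earlier primary screen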). Conditions: at 10 µM; stronger effect = higher value. A general note: A change in cytosolic calcium serves as a functional read-out for many receptors and channels.

Test [6] has the same target. Briefly: blockers of DAMGO-evoked TRPC4 calcium flux – cell-based, second round, Fluo4, HEK293 TRPC4beta/mu-opioid, 1 µM, confirmation (AID 2637;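 active = calcium signal ratio cut to more than 3 SD under the fully stimulated control mean yet still positive, in both repeats and the primary screen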). Conditions: at 1 µM; stronger effect = higher value.
Test [7] shares this target. The test can be described thus: calcium entry via TRPC4 opening agents – cell-based, HEK293 TRPC4/mu-opioid, Fluo-4 calcium, dose response (AID 434937;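 active = primary screen activator hit with a dose response curve and TRPC4 channel activation at any tested dose; inactive = no activation, no dose response, or not a primary hit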).
For test [8] the target is unchanged. The test can be described thus: potentiation of DAMGO-evoked TRPC4 calcium signal – cell-based, HEK293 TRPC4/mu-opioid, Fluo-4 calcium, EC20 DAMGO, dose response (AID 434941).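 Note: calcium entry triggered by an EC20 dose of DAMGO at the co-expressed mu-opioid receptor.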
Test [9] shares this target. The test can be described thus: block of DAMGO-driven TRPC4 calcium entry – cell-based, HEK293 TRPC4/mu-opioid, Fluo-4 calcium, dose response (AID 434942;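 active = primary screen inhibitor hit that blocks the TRPC4 channel at some tested dose, yielding a dose curve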).
Test [10] deals with Short transient receptor potential channel 6 (Mus musculus) (UniProt Q61143). The test can be described thus: TRPC6 blockade by TRPC4 inhibitor hits – cell-based, HEK293, membrane potential dye, duplicate, selectivity assay for TRPC4 inhibitor project, confirmation (AID 434948;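 active = active in primary screen and both duplicates, each dropping signal beyond three positive-control SD with fluorescence still positive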). Conditions: HEK293 TRPC6, membrane potential dye fluorescence, at 10 µM, stimulated with maximal-effect acetylcholine; stronger effect = higher value.

Test [11] shares this target. The test can be described thus: TRPC6 opening by TRPC4 activator hits – cell-based, HEK293, membrane potential dye, duplicate, selectivity assay for TRPC4 activator project, confirmation (AID 434950;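 active = membrane potential signal rise above negative control mean plus 3 SD in both duplicates, also active in the earlier TRPC4 screen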;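 for activation: 0% = buffer only wells and 100% = acetylcholine maximal-effect wells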). Conditions: HEK293 TRPC6, membrane potential fluorescence, at 10 µM; activation: stronger effect = higher value; outcome: activation.
Test [12] has the same target. The test can be described thus: positive modulators of mouse TRPC6 channel – HEK293 cells, membrane potential dye, duplicate, selectivity assay for TRPC4 potentiator project, confirmation (AID 434952;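 active = compound raising the membrane signal above positive-control mean plus 3 SD in both repeats, and a primary screen hit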). Conditions: HEK293 TRPC6, membrane potential dye fluorescence, at 10 µM, maximal acetylcholine added after compound; stronger effect = higher value.
Test [13] concerns the target Short transient receptor potential channel 4 (Mus musculus) (UniProt Q9QUQ5). The test can be described thus: calcium flux activators in TRPC4/5HT1a cells, counter-screen for TRPC4 activator project, cell-based, second counter screen, HEK293 TRPC4/5HT1a, Fluo-4 (AID 434977;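 active = calcium signal rise above buffer-control mean plus 5 SD in both duplicates, and also a hit in the primary screen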). Conditions: Fluo-4 calcium flux, at 10 µM; stronger effect = higher value.
Test [14] is described as follows: serotonin-gated TRPC4 signal block – cell-based, second counter screen, HEK293 TRPC4/5HT1a, Fluo-4, counter-screen for TRPC4 inhibitor project, confirmation (AID 434978;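 active = primary screen active whose calcium signal fell more than 3 SD beyond the full-serotonin control mean in both duplicate plates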;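 note: serotonin given first at submaximal then at maximal dose after compound preincubation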). The conditions noted are these: Fluo-4 calcium flux, at 10 µM, serotonin added to trigger calcium flux; stronger effect = higher value. On the technique in general: Counterscreens check selectivity or assay interference.

Test [15] relates to TRPC4 (mouse), co-expressed with 5HT1a in HEK293. The test can be described thus: enhancement of serotonin-evoked TRPC4 response – cell-based, second counter screen, HEK293 TRPC4/5HT1a, Fluo-4, counter-screen for TRPC4 potentiator project, confirmation (AID 434979;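 active = signal rise over 3 SD above mean of control wells given weak agonist, in both repeats and first screen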). The conditions noted are these: Fluo-4 calcium flux, at 10 µM, serotonin added at its EC20 dose; stronger effect = higher value.

Test [16] can be described thus: nonspecific calcium rise without TRPC4 – cell-based, HEK293 mu-opioid receptor line, counter-screen for TRPC4 activator project, confirmation (AID 449723;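 active = hit in primary screen, with calcium signal over 5 SD above buffer well mean in both duplicates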;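 note: counter screen cells carry the mu-opioid receptor alone and lack TRPC4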). Conditions: HEK293 mu-opioid cells, Fluo-4 calcium fluorescence, at 10 µM; stronger effect = higher value.
Test [17] is described as follows: nonspecific potentiation of DAMGO calcium response – cell-based, HEK293 mu-opioid receptor line, counter-screen for TRPC4 allosteric potentiator project, confirmation (AID 449724;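 active = calcium signal rise more than 3 SD above the low-dose agonist control mean, in both duplicate plates and the primary screen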;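 note: HEK293 cells carrying mu-opioid receptor only with no TRPC4 channel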). The conditions noted are these: HEK293 mu-opioid receptor cells, Fluo-4 calcium flux, at 10 µM, compound added before EC20 DAMGO stimulus; stronger effect = higher value.

Structures are written as SMILES. For part of these data: Results with a measured potency or affinity are listed apart. Active and inactive are the calls of the source.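 Rule for the calls, unless noted: active = earlier screen potentiator hit that boosts the TRPC4 ion channel at some dose, with a dose response; inactive = no potentiation, no dose response, or not a prior hit.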

Sequence of Short transient receptor potential channel 6 (Mus musculus) (Q61143 whole entry, looked up): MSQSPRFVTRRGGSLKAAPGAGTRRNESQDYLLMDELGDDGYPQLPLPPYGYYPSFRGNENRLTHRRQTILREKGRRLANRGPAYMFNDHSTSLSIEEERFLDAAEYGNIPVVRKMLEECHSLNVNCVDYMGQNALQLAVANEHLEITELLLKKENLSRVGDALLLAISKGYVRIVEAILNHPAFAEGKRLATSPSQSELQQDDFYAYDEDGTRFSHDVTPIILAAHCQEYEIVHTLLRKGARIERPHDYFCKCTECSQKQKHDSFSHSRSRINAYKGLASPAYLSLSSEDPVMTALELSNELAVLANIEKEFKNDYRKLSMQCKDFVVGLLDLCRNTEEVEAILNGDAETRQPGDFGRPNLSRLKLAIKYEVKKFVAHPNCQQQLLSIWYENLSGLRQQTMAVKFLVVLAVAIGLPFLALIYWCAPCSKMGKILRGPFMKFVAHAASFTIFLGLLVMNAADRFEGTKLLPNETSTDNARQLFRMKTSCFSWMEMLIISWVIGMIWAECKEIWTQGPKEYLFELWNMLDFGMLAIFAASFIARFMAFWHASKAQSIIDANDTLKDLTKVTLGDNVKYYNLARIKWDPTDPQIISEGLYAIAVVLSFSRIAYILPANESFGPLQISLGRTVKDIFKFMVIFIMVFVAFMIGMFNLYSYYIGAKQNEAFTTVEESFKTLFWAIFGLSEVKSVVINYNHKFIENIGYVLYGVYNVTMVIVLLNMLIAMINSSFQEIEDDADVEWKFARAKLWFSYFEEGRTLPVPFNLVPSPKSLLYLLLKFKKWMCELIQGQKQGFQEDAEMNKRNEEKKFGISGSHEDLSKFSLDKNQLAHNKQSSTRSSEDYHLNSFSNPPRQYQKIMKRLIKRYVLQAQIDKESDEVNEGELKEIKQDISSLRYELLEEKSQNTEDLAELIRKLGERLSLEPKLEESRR
Sequence of Short transient receptor potential channel 4 (Mus musculus) (Q9QUQ5 whole entry, looked up): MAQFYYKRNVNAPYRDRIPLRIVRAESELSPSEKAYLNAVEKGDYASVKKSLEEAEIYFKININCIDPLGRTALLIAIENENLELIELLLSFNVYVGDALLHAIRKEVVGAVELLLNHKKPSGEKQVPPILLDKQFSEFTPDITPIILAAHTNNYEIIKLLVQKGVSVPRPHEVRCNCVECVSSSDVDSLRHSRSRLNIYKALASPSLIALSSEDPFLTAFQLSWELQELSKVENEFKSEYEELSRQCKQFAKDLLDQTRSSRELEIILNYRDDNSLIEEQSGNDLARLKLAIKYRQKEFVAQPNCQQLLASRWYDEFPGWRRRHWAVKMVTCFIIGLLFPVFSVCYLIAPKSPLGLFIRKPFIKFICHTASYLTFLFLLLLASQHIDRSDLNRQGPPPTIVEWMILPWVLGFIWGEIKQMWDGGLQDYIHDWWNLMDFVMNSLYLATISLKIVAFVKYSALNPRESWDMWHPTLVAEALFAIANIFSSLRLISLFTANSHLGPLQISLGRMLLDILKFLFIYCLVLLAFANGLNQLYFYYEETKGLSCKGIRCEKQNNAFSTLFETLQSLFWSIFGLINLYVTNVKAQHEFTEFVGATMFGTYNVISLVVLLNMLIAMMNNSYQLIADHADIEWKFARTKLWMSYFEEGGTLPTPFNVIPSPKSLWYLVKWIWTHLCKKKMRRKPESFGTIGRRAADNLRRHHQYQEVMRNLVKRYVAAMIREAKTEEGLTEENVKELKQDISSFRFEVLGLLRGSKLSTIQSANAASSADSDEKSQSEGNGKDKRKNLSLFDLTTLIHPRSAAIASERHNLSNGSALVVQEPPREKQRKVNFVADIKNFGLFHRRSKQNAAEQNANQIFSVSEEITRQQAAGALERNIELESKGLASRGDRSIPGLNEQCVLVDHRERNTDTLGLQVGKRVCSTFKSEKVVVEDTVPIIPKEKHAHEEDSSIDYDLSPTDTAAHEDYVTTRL

In the case of `COc1ccc(/C=C2/SC(=S)N(NS(=O)(=O)c3ccc(C)cc3)C2=O)cc1`, the result in [1], in test [2], in [3], in test [4], in test [5] and in [6] was inactive. Also, the result in test [7], in [8], in [9], in test [10], in test [11] and in [12] was inactive. The result in [13], in test [14], in test [15], in [16] and in test [17] was inactive.
On to `CC(=O)N1N=C(c2c(-c3ccccc3)c3cc(C)ccc3[nH]c2=O)CC1c1ccco1` (stereo not given), for which the result in test [1], in test [2], in test [3], in test [5], in test [6] and in test [7] was inactive. For the same molecule, the result in test [8], in [9], in test [10], in [11], in [13] and in test [14] was inactive. In addition, the outcome in [16] and in [17] was inactive. The potentiation was 10% (active) in test [4] and 15.5% (active) in test [15]. Further, the potentiation, percent of control in test [12] is 186% (active).
On to `Cc1cc(OCC(=O)NNC(=S)NC(=O)c2ccc(Br)o2)ccc1Cl`, for which the outcome in [1], in test [2], in [3], in test [5], in test [6] and in [7] was inactive. Moreover, the outcome in [8], in test [9], in [10], in test [11], in test [12] and in test [13] was inactive. Moreover, the result in test [14], in test [15], in test [16] and in test [17] was inactive. Besides, in test [4], the potentiation was 10% (active).
`CC(C)Oc1cccc(C(=O)NC(=S)Nc2ccc(N3CCN(C)CC3)cc2)c1`: the result in test [1], in test [2], in test [3], in [4], in test [5] and in test [6] was inactive. Also, the outcome in [7], in test [8], in test [9], in test [10], in test [11] and in [12] was inactive. Further, the result in test [13], in test [14], in test [16] and in test [17] was inactive. Besides, the potentiation in [15] was 16.6% (active).
With `COc1ccc(Br)cc1CN1CCC(N2CCCC2)CC1`, the result in [1], in [2], in test [3], in test [4], in [5] and in test [6] was inactive. Further, the result in test [7], in test [8], in test [9], in test [10], in [11] and in [12] was inactive. Also, the outcome in [13], in test [14], in test [16] and in test [17] was inactive. The potentiation in test [15] was 13.5% (active).
On to `CCN1C(=O)/C(=C/C=C2\N(CC)c3cc(S(=O)(=O)N(C)C)ccc3N2c2ccccc2)SC1=S`, for which the result in test [1], in test [2], in test [3], in test [5], in [6] and in [7] was inactive. The outcome in test [8], in test [9], in [10], in test [11], in test [12] and in test [13] was inactive. Also, the outcome in test [14] and in [16] was inactive. Besides, the potentiation was 13% (active) in test [4] and 24.9% (active) in test [15]. For the same molecule, in test [17], the activation was 996% (active).
Turning to `CCN(CC(=O)NCc1ccc(Cl)cc1)CC(=O)NC1(C#N)CCCC1`, the outcome in [1], in [2], in test [3], in test [4], in test [5] and in test [6] was inactive. The outcome in [7], in test [8], in test [9], in test [10], in [11] and in test [12] was inactive. Besides, the outcome in test [13], in test [14], in test [15], in test [16] and in test [17] was inactive.
In the case of `CCCC(=O)Nc1c(-c2ccccc2)c(=O)c(C)nn1-c1ccc(Cl)cc1`, the result in test [1], in test [2], in test [3], in test [4], in test [5] and in [6] was inactive. Further, the outcome in test [7], in test [8], in test [9], in test [10], in [12] and in test [13] was inactive. In addition, the result in [14], in test [15], in [16] and in test [17] was inactive. Besides, the activation in test [11] was 33.5% (active).
In the case of `c1ccc(Cc2nc3ccccc3n2Cc2ccccc2)cc1`, the result in test [1], in test [2], in [3], in test [4], in test [5] and in test [6] was inactive. The outcome in test [7], in test [8], in [9], in test [10], in test [11] and in test [12] was inactive. Further, the result in test [13], in test [14], in test [15], in test [16] and in test [17] was inactive.
Regarding `O=C(NCCCN1CCOCC1)C1CCN(S(=O)(=O)c2c(Cl)cccc2Cl)CC1`, the outcome in test [1], in test [2], in test [3], in test [4], in test [5] and in [6] was inactive. Besides, the outcome in [7], in test [8], in test [9], in [10], in test [11] and in [12] was inactive. Besides, the outcome in test [13], in test [14], in test [15], in [16] and in [17] was inactive.
As to `O=C(Nc1nc2c(s1)CN(Cc1ccccc1)CC2)c1c(F)cccc1F`, the outcome in test [1], in test [2], in [3], in [5], in test [6] and in [7] was inactive. The result in test [8], in test [9], in [10], in [11], in test [12] and in test [13] was inactive. The outcome in test [14], in test [16] and in test [17] was inactive. Moreover, the potentiation in test [4] was 10% (active); in test [15], 14% (active).
Take `Cc1cc(Br)ccc1OCCN1CCCC1`: the result in [1], in test [2], in test [4], in [5], in [6] and in [7] was inactive. Moreover, the outcome in [8], in test [9], in [10], in test [11], in test [12] and in test [13] was inactive. Moreover, the result in test [14], in [16] and in test [17] was inactive. Moreover, the figures for the potentiation in test [3] and in [15] were 12% (active) and 7.25% (active), respectively.
For the molecule `Cc1ccnc(NC(=O)COC(=O)C23CC4CC(CC(C4)C2)C3)n1`, the outcome in test [1], in test [2], in [3], in [5], in test [6] and in [7] was inactive. The result in test [8], in test [9], in [10], in test [11], in [12] and in [13] was inactive. Further, the outcome in test [14], in test [16] and in test [17] was inactive. Moreover, the potentiation is 128% (active) in test [4] and 104% (active) in test [15].
For `Cc1c(N2C(=O)/C(=C\C3CC=CCC3)SC2=S)c(=O)n(-c2ccccc2)n1C` (stereo not given), the outcome in test [1], in [2], in test [3], in test [4], in test [5] and in test [6] was inactive. The outcome in [7], in test [8], in test [9], in test [10], in test [11] and in [12] was inactive. Moreover, the outcome in test [13], in test [14], in test [15], in test [16] and in test [17] was inactive.
For `CCOc1ccc(CN(C)CC(=O)NNC(=O)c2ccc(Cl)cc2)cc1OC`, the result in [1], in test [2], in test [5], in [6], in test [7] and in test [8] was inactive. The outcome in test [9], in test [10], in test [11], in [12], in test [13] and in [14] was inactive. Also, the result in [16] and in test [17] was inactive. In addition, the potentiation in [3] is 41% (active); in test [4], 22% (active); in test [15], 11% (active).
